The panel holds about 83,000 compounds, 20% with a hit somewhere; the sample as a whole holds those more often.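 The test compound was applied at a single concentration to cells in 96-well plates for 48 hours, and percent growth was recorded.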 Values without a mark were called inactive. Calls of active or inactive are those of the source. How the source made its calls: active means growth percent below 10; inactive means the rest.
Experiments:
Assay in all cases: NCI-60 one-dose screen, 48 h (100 = growth as untreated, 0 = no growth, -100 = all killed)
Conditions in all cases: 10 µM
NCI-H23 lung = tested on: NCI-H23 lung
NCI-H226 lung = tested on: NCI-H226 lung
NCI-H322M lung = tested on: NCI-H322M lung
HOP-62 NSCLC = tested on: HOP-62 NSCLC
NCI-H460 lung = tested on: NCI-H460 lung
HOP-92 NSCLC = tested on: HOP-92 NSCLC
NCI-H522 lung = tested on: NCI-H522 lung
A549/ATCC NSCLC = tested on: A549/ATCC NSCLC
786-0 renal = tested on: 786-0 renal
COLO 205 colon = tested on: COLO 205 colon
DU-145 prostate = tested on: DU-145 prostate
K-562 leukemia = tested on: K-562 leukemia
MALME-3M melanoma = tested on: MALME-3M melanoma
MDA-MB-231 breast = tested on: MDA-MB-231 breast
SF-268 CNS = tested on: SF-268 CNS
SF-295 CNS = tested on: SF-295 CNS
SF-539 CNS = tested on: SF-539 CNS
UACC-257 melanoma = tested on: UACC-257 melanoma
M14 melanoma = tested on: M14 melanoma

| SMILES | growth (NCI-H23 lung) | growth (NCI-H226 lung) | growth (NCI-H322M lung) | growth (HOP-62 NSCLC) | growth (NCI-H460 lung) | growth (HOP-92 NSCLC) | growth (NCI-H522 lung) | growth (A549/ATCC NSCLC) | growth (786-0 renal) | growth (COLO 205 colon) | growth (DU-145 prostate) | growth (K-562 leukemia) | growth (MALME-3M melanoma) | growth (MDA-MB-231 breast) | growth (SF-268 CNS) | growth (SF-295 CNS) | growth (SF-539 CNS) | growth (UACC-257 melanoma) | growth (M14 melanoma) |
| --- | --- | --- | --- | --- | --- | --- | --- | --- | --- | --- | --- | --- | --- | --- | --- | --- | --- | --- | --- |
| O=S(=O)(Nc1ncccn1)c1ccc(-n2c(-c3ccc(Br)cc3)nc(-c3ccccc3)c2-c2ccccc2)cc1 | 22.5% | 26% | 64.1% | 56.8% | 31.7% | 11.4% | 74.5% | 34.9% | 34.5% | 124% | 58.3% | 44% | 74.6% | 51.3% | 32.5% | 8.26% (active) | 55.8% | 59.4% | 38.4% |
| CC[C@]12C=CCN3CC[C@@]4(c5cc(C#CCNc6ccc(C)c(Nc7nccc(-c8cccnc8)n7)c6)c(OC)cc5N(C)[C@H]4[C@@](O)(C(=O)OC)[C@@H]1OC(C)=O)C32 (stereo not given in full) | 56.3% | 30.6% | 90.8% | 64.2% | 34.1% | 42.2% | 58.5% | 36.8% | 46.3% | 31.7% | 59.7% | 35.1% | 61.1% | 39.6% | 57.9% | 39.5% | 8.99% (active) | 70.2% | 45.1% |
| O=c1c2ccccc2nc(COc2ccccc2)n1/N=C/c1ccc(F)cc1 | 85.6% | 78.9% | 96.6% | 105% | 85.4% | 100% | 81.8% | 86.2% | 89.4% | 114% | 91.4% | 69.8% | 115% | 88% | 99.7% | 89.4% | 89.6% | 99.8% | 98.8% |
| O=C(NO)c1ccc(CN2CCN(c3nc(-c4ccccc4)c4ccccc4n3)CC2)cc1 | -5.08% (active) | 3.26% (active) | 23.6% | 2.94% (active) | 6.1% (active) | 37% | -21.2% (active) | 1.35% (active) | 14% | 6.97% (active) | 23.1% | 11.4% | 11.2% | 35% | 26.5% | -11.7% (active) | -23.8% (active) | 43.3% | 5.75% (active) |
| CCNCCCn1c2c(c3cc(OC)c(OC)cc3c1=O)C(=O)c1cc3c(nc1-2)OCO3 | -27.2% (active) | -79.7% (active) | 35.2% | 11.7% | -24.7% (active) | 44.4% | 35.8% | 21.1% | -71.7% (active) | 25.7% | 12.1% | -18.2% (active) | -93.5% (active) | -91.6% (active) | 8.1% (active) | 4.2% (active) | -44.1% (active) | 45.4% | 0.853% (active) |
| CCOC(=O)C1=C(N)N(c2ccccc2)C2=C(C(=O)CC(C)(C)C2)C1c1ccc(Cl)cc1 (stereo not given) | 48.9% | 70.4% | 64.9% | 80.7% | 13% | 69.5% | 38.4% | 33.9% | 67.3% | -17.7% (active) | 58.3% | 18.3% | 15.9% | 53% | 58% | 21.3% | 36.2% | 28% | 28.2% |
| CN1C(=O)N(C)C2SC(N/N=C/C=C/c3ccccc3)=NC21 (stereo not given) | 84.9% | 79.3% | 93.9% | 85.9% | 94.5% | 97.9% | 56.1% | 87.5% | 73.9% | 122% | 84.2% | 25.3% | 66.8% | 82.4% | 75.2% | 72.7% | 75.7% | 83.1% | 54.7% |
| COc1cc(/C=C/C(=O)c2ccc(S(=O)(=O)NCCNc3nc(Nc4ccc(F)cc4)nc(N(C)C)n3)cc2)cc(OC)c1OC | 13.7% | -21.6% (active) | 58.7% | 30.2% | 15.8% | 60.4% | 68% | 18.4% | -64.2% (active) | -50.8% (active) | 5.6% (active) | 4.79% (active) | 53.7% | -44.8% (active) | 11.1% | 13.5% | -94.9% (active) | 71.6% | 5.45% (active) |
| COC(=O)C[C@](O)(CCCC(C)(C)O)C(=O)O[C@H]1C(OC)=C[C@@]23CCC(=O)N2CCc2cc4c(cc2[C@@H]13)OCO4 | 101% | 79.4% | 112% | 93.1% | 44.3% | 116% | 78.4% | 94.9% | 97.9% | 118% | 103% | 96.7% | 81.5% | 117% | 101% | 103% | 93.3% | 109% | 102% |
| CCOC(=O)CNC(=O)CN(Cc1ccccc1)C(=O)[C@@]1(C)CCC[C@]2(C)[C@H]3CC4C(C(C)C)=C[C@]3(CC[C@H]21)[C@@H]1C(=O)CCC(=O)[C@H]41 | 48.9% | 49.3% | 86.5% | 92.3% | 65% | 80.5% | 36.7% | 65% | 78.1% | 79.4% | 92.6% | 25.3% | 83% | 64.8% | 64.7% | 54.4% | 77.2% | 70.2% | 72.2% |
| CC(C)C1=C[C@@]23CC[C@@H]4[C@](C)(CCC[C@]4(C)C(=O)NCc4ccccc4)[C@H]2C[C@@H]1[C@H]1C(=O)OC(=O)[C@H]13 | 23% | 76.1% | 102% | 57.2% | 17.6% | 64.7% | 17% | 33.7% | 70.5% | 79.6% | 55.3% | 21.5% | 87% | 77.1% | 46.6% | 17.8% | 63.2% | 82.1% | 54.3% |
| CC1CC(c2ccc(N(C)C)cc2)=NN1c1nc(O)c(C2=c3cc(Br)ccc3=NC2=O)s1 (stereo not given) | 1.13% (active) | 77.8% | 112% | 92.7% | 63.8% | 83.8% | 70.2% | 72.6% | 94% | 99.7% | 93.7% | 61.9% | 99.4% | 99.8% | 91.7% | 68.9% | 92.3% | 91.2% | 84.8% |
| O=C(CNc1nc(-c2ccccc2)cs1)Nc1ccc([N+](=O)[O-])cc1 | -6.85% (active) | 29.4% | 6.59% (active) | 33.3% | 35% | 42.8% | -74.6% (active) | 42.8% | 16% | -83.3% (active) | 45.2% | 9.52% (active) | -66.6% (active) | -13.4% (active) | 38.4% | 26% | -28.2% (active) | 39.5% | 30.2% |
| COc1ccc(/C=N/N=C(\C)c2ccc3c(c2)Nc2ccccc2S3)cc1O | 35.9% | 49.2% | 71.2% | 80.1% | 41.1% | 74.1% | 48.3% | 63.9% | 73.9% | 99.9% | 62.7% | 25.7% | 55.1% | 65.3% | 57.2% | 45.1% | 67.2% | 27.6% | 49.3% |
| COc1ccc(C(=O)/C=C/c2cc(F)cc(C(F)(F)F)c2)cc1S(N)(=O)=O | -74.8% (active) | -29.3% (active) | -3.66% (active) | -47.4% (active) | -25.3% (active) | -9.39% (active) | -79.6% (active) | 3.37% (active) | -81% (active) | -53.1% (active) | 14.1% | 5.44% (active) | -64.2% (active) | -90.5% (active) | 20.8% | -47.5% (active) | -77.8% (active) | -9.77% (active) | -68.4% (active) |

Source: PubChem BioAssay (NCI)
